MARV entry inh – inhibitors of Marburg virus binding or cell entry; Marburg virus pseudotyped entry inhibition, cell reporter; Potency, µM (series often up to 37.8 µM), for the others: at the highest dose activity change, negative = inhibition, most hits filed as inhibitors; hit rate 1.8% among 300,000; AID 540276; calls by dose curve; tested in HEK293 cells; also: potency is read from the fitted curve at half-maximal effect; % is scaled to controls: 0 for no effect and ±100 for the full control effect
FMDV antiviral – blocks foot and mouth disease virus | FMDV antiviral cell-based qHTS | Potency, µM (top dose mostly 57.9 µM), inactives show top-dose activity change, negative = inhibition, usual class: inhibitors | hit rate 1.2% among 410,000; calls by dose curve; tested in HEK293T cells; also: read-out not given here; potency is read from the fitted curve at half-maximal effect; % is scaled to controls: 0 for no effect and ±100 for the full control effect; nearly all actives have a fitted effect of over 45% in size
Lassa entry inh – inhibitors of Lassa virus binding or cell entry; Lassa virus pseudotype entry inhibition, cell reporter; Potency, µM (top dose mostly 37.9 µM), for the others: at the top dose activity change, negative = inhibition, usual class: inhibitors; hit rate 1.2% among 300,000; calls by dose curve; tested in HEK293 cells; also: potency is read from the fitted curve at half-maximal effect; % is scaled to controls: 0 for no effect and ±100 for the full control effect; nearly all actives have a fitted effect of over 50% in size
HCV inhibitor – inhibitors of hepatitis C virus infection | Huh7.5.1 HCVcc-Cre infection, luciferase reporter, 44 h | Potency, µM (top dose mostly 41.8 µM), without a hit: at the top dose activity change, negative = inhibition, actives largely listed as inhibitors | hit rate 3.4% among 340,000 | AID 651820; active = well fitted inhibition curve with a large enough effect; inconclusive = small, poorly fitted or top-dose-only effect, or another doubt; inactive = no such curve, though single readings can be large or run the other way; also: potency is read from the fitted curve at half-maximal effect; % is scaled to controls: 0 for no effect and ±100 for the full control effect
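Seed cells (1,000/well) for 4 h; treat with compound and infect with HCVcc-Cre, moi about 0.5. Incubate 44 h, then detect luciferase activity.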
SARS PLP yeast – SARS-CoV PLP inhibition in yeast. hit rate 0.19% among 330,000. S. cerevisiae expressing SARS-CoV PLpro, growth rescue. Potency, µM (series often up to 32.9 µM), without a hit: at the top dose activity, positive = growth rescue, usual class: activators; calls by dose curve; also: potency is read from the fitted curve at half-maximal effect; 0% is about no effect; nearly all actives have a fitted effect of over 55% in size
HCMV antiviral – inhibitors of human cytomegalovirus; HFF cells, HCMV-luciferase reporter, 72 h; active compounds read low; activity change, negative = inhibition, % at 57.5 µM; hit rate 4.5% among 410,000; in the data active = activity change below about -60%; inconclusive = no clear call, values can overlap the other calls; inactive = above about -39%; also: % is scaled to controls: 0 for no effect and ±100 for the full control effect
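Cell-based, HFFs, 1000 cells/well, 16 h 37C; cpds in DMSO + HCMV-luc, MOI 1 PFU/cell; 72 h 37C; OneGlo luminescence after 5 min RT; norm. to buffer vs Salinomycin 10uM.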
* marks the source's active call; other numbers are inactive results; ? = inconclusive; nt = not tested or not shown; ! = not confirmed by another sample; [ ] = dose if it differs, or a comment. The list is not random: actives were taken first. Their share in the collection is about 8%.

SMILES	MARV entry inh	FMDV antiviral	Lassa entry inh	HCV inhibitor	SARS PLP yeast	HCMV antiviral
O=C1C2C3C=CC(C3)C2C(=O)N1c1ccc(N2CCN(c3ccccn3)CC2)c([N+](=O)[O-])c1 (stereo not drawn)	nt	?	nt	10µM*	-1%	-66*
O=C(NCCCn1ccnc1)c1cc2nc(-c3ccc(Br)cc3)cc(C(F)(F)F)n2n1	?	-1%	?	7.1µM*	-4%	-11
CCOc1ccc(NC(=O)N(C2CCCCCC2)C2CCN(C(C)=O)CC2)cc1	3%	-1%	-9%	-2%	0%	-8
COc1ccc(/C=C/C(=O)Nc2ccc(N3CCOCC3)cc2)cc1	-6%	-19%	17%	-23%	21%	?
CCN1CCCC1CNC(=O)c1ccc(Sc2ccccc2Cl)c([N+](=O)[O-])c1 (stereo not drawn)	?	-21%	-21%	5.6µM*	0%	?
CC(C)C(=O)Nc1cccc(NC(=S)NC(=O)c2ccc(Cl)cc2)c1	?	?	-29%	?	9%	-73*
CC(C)c1ccc(NC(=O)CSc2nc(=O)n(Cc3ccccn3)c3c2CCC3)cc1	nt	0%	-35%[46.1 µM]	nt	nt	-102*
CC1(C)N=C(N)N=C(N)N1c1ccccc1	?	-15%	?	?	-8%	-30
N/C(=N\OC(=O)C12CC3CC(CC(C3)C1)C2)c1cccnc1	-4%	nt	3%	?	-2%	1
Oc1[nH]c2ccc(Br)cc2c1N=NC(=S)Nc1ccc(F)cc1	?	25%	?	?	-1%	-14
CCC(C(=O)Nc1cccc(C#N)c1)n1c(=O)c(-c2ccccc2NC(C)=O)nc2ccccc21 (stereo not drawn)	-3%[46.1 µM]	?	9%[46.1 µM]	nt	nt	-21
CC(C)Cn1c(N)c(C(=O)COC(=O)c2cc(C3CC3)nc3ccccc23)c(=O)n(C)c1=O	-36%	32µM*	21µM*	?	1%	15
CCCC(=O)N1CC2(CCN(C(C)=O)CC2)c2c(n(C)c3cc(OC)ccc23)[C@H]1CO	nt	nt	nt	nt	nt	12
CC(C)COc1ccc(C(=O)Nc2cc(-c3ccccc3)no2)cc1	?	20%	?	nt	nt	42
COc1ccc(NS(=O)(=O)c2ccc(N3CCOCC3)c(NC(=O)c3cccc(F)c3)c2)cc1	?	48%	?	-45%	?	-78*
Cc1ccc(S(=O)(=O)N2[C@@H](Cc3ccccc3)CO[C@H]2CC(=O)c2ccc(F)cc2)cc1	nt	-16%	nt	nt	nt	55
Cc1nc2nc(SCC(=O)NCCCN3CCCC(C)C3)nn2c(C)c1Cc1ccccc1Cl (stereo not drawn)	nt	-23%	nt	11µM*	-3%	0
COC(=O)c1ccc(C2c3c(oc4cc(C)c(C)cc4c3=O)C(=O)N2c2ccccn2)cc1 (stereo not drawn)	6%[46.1 µM]	-9%	17%[46.1 µM]	nt	nt	-4
N#Cc1nc(-c2cccs2)oc1N1CCN(c2ccccc2)CC1	?	-19%	-1%	2.8µM*	-3%	1
COc1ccc(-c2cc(C(F)(F)F)n3nc(C(=O)Nc4cc(C)ccc4C)cc3n2)cc1	6%[46.1 µM]	-25%	-10%[46.1 µM]	nt	nt	15
CCCS(=O)(=O)c1nnnn1-c1cccc(OC)c1	26µM*	28µM*	-23%[14.3 µM]	8.9µM*	-27%	nt
Cc1ccc(CNC(=O)Cn2c(=O)n(Cc3ccc(F)cc3)c(=O)c3sc4ccccc4c32)cc1	1%[46.1 µM]	0%	-15%[46.1 µM]	nt	nt	-65*
CCN(c1ccccc1)S(=O)(=O)c1ccc(C(=O)NC2CCCCC2)cc1	nt	?	nt	nt	nt	5
COc1ccc(OC)c(NC(=O)c2ccc3c(c2)c(C)c(C)n3Cc2ccc(F)cc2)c1	nt	-1%	10%[46.1 µM]	nt	nt	0
CC(C)(C)c1ccccc1NC(=O)c1cc(-c2ccncc2)nc2ccccc12	?	1%	-20%[46.1 µM]	11µM*	-10%	15
SMILES	MARV entry inh	FMDV antiviral	Lassa entry inh	HCV inhibitor	SARS PLP yeast	HCMV antiviral
COC(=O)c1cc(OC(C)C)ccc1NC(=O)[C@@]1(Sc2ccc(OC)cc2)CC(=O)N[C@@H]1c1ccc(OC)cc1	nt	nt	nt	nt	nt	-39
O=Cc1cn(Cc2cccc([N+](=O)[O-])c2)c2ccccc12	0.82µM*	-28%	0.63µM*	-18%	-5%	?
O=C(Nc1cccc(O)c1)c1ccc(C(F)(F)F)cc1	?	15%	?	-21%	-1%	9
Cc1cccc(N2CCN(C(=O)C3CCN(S(=O)(=O)c4cccc5nsnc45)CC3)CC2C)c1 (stereo not drawn)	?	25µM*	?	11µM*	22%	?
c1ccc(C2CC(c3ccccc3)n3c(nc4ccccc43)N2)cc1 (stereo not drawn)	-11%	6%	?	-18%	-19%	50
CCOc1ccc(-c2cc(C(=O)N3CCN(c4ccc(C)cc4)C(C)C3)c3ccccc3n2)cc1 (stereo not drawn)	nt	28%	?	nt	nt	61
O=C(NCC(c1ccco1)N1CCN(c2ccc(F)cc2)CC1)OCc1ccccc1 (stereo not drawn)	?	-30%	1.3µM*	?	-9%	13
Cc1cccnc1-c1cccc2c1OC(CNC(=O)Cc1c(C)noc1C)C2 (stereo not drawn)	nt	-7%	nt	nt	nt	nt
CCOc1ccc(Nc2cc(C)nc(N3CCOCC3)n2)cc1	-27%	-8%	0%	-16%	3%	-11
COc1ccc2[nH]c(=O)c(CN(Cc3cccs3)Cc3nnnn3C(C)(C)C)cc2c1	18µM*!	-28%	-15%	-15%	7%	-67*
CC(=O)c1ccc(NC(=O)c2ccc3c(=O)n4c(nc3c2)CCCCC4)cc1	nt	?	nt	?	3%	-31
COc1ccc(OC)c(-c2cc(C(=O)Nc3ccccc3C(N)=O)c3ccccc3n2)c1	nt	?	nt	10µM*	nt	10
CCOC(=O)C1=C(C)Nc2ncnn2C1/C=C/c1ccccc1 (stereo not drawn)	?	0%	-7%	-24%	nt	81
C[C@@H]1C[C@H]2CC(=O)N3[C@H](CC(=O)N2[C@H]1c1ccccc1)C[C@@H](C)[C@@H]3c1ccccc1	15%[14.2 µM]	nt	nt	nt	nt	nt
C=CCn1c(NCCc2ccccc2)nc2c1c(=O)n(C)c(=O)n2C	?	25µM*	?	?	0%	-82*
COC(=O)C1CCN(Cc2ccc3c(c2)CN(C(=O)C(C)N2CCOCC2)CCO3)CC1 (stereo not drawn)	nt	-6%	nt	nt	nt	nt
N#Cc1ccc(C(=O)Nc2ccn(-c3ccccc3)n2)cc1	?	-22%	1%	?	-37%	-75*
COc1cccc(C2CC(=O)Nc3cc(OC)c(OC)c(OC)c32)c1OC(C)C (stereo not drawn)	?	31%	-15%[46.1 µM]	nt	nt	-4
CCCCC(CC)COC(=O)c1ccccc1C(=O)OCC(CC)CCCC (stereo not drawn)	nt	-10%	nt	5.6µM*	nt	54
COc1ccc(-c2sc3ccccc3c2C#Cc2cncn2C)cc1	nt	-13%	nt	3.5µM*	-4%	-28
Cc1cc(N2CCCC2=O)ccc1S(=O)(=O)Nc1c(C)nn(C)c1C	?	?	?	?	0%	?
CC1CCN(CC(C)OC(=O)c2ccc3c(c2)OCCO3)CC1 (stereo not drawn)	nt	30%	nt	1%	-6%	-3
CC(=O)OC(C)(C)/C=C/C(=O)C(C)(O)C1[C@H](O)C[C@@]2(C)C3CC=C4C(CC[C@@H](O)C4(C)C)[C@]3(CO)C(=O)C[C@]12C (stereo partly drawn)	0.25µM*	18µM*	?	?	3%	-101*
